# Data taken from PubChem BioAssay (NCATS).
# Inconclusive results are not listed. Values without a mark were called inactive. Calls of active or inactive are those of the source. The call rests on the fitted dose curve; in most records, active means well fitted cell-killing curve with a large enough effect; inconclusive means small, poorly fitted or top-dose-only effect, or effect the other way; inactive means no such curve, though single readings can be large or run the other way. Starred links: 1 amine or outer side, 2 acyl side, 3 side chain; linkers in the order of their positions; H or OH if unused. Positions of bridges follow the written chain, without caps; N, C: chain ends. Non-standard residues stand in square brackets, D forms with d. Residues, ends and D or L forms follow the SMILES beside them. Chains are numbered I, II in the order given. Actinocin(9to1) = Cc1c2oc3c(C)ccc(C(=O)[*:1])c3nc-2c(C(=O)[*:2])c(N)c1=O; NMeV = CN[CH](C(=O)O)C(C)C; Sar = CNCC(=O)O
# Experiment: qHTS of pediatric cancer cell lines to identify multiple opportunities for drug repurposing: Confirmatory screen for Rh30 cells (AID 1347126); further: nearly all actives have a fitted effect of over 55% in size; on activity change, negative = cytotoxic: on the % scale 0 is the no-effect control and ±100 the full control effect
# Settings: Rh30 rhabdomyosarcoma cell viability; series mostly up to 45.9 µM; activity change, negative = cytotoxic: at the top concentration
# Summary of the method: (§1)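 Cells (500-1,000/well) in growth media were settled 5 h at 37 degrees C, then given compounds for 48 h. Viability was read as CellTiter-Glo luminescence. Primary runs used MIPE at 11 points (0.78 nM-46 µM) and NPC at 8 points (0.59 nM-46 µM); follow-ups used 11 points.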
# Potency means the concentration at half of the fitted maximal effect.
SMILES,"activity change, negative = cytotoxic [%]",Potency
CN(CC(=O)N(Cc1ccc(C2CCCCC2)cc1)c1ccc(C(=O)O)c(O)c1)S(=O)(=O)c1c(F)c(F)c(F)c(F)c1F,4.31,
CC(=O)SCC(Cc1ccccc1)C(=O)NCC(=O)OCc1ccccc1 (configuration not stated),-0.248,
COc1ccc2c(c1OC)C(=O)OC2[C@H]1c2c(cc3c(c2OC)OCO3)CCN1C (some centres not stated),-29.7,
COC(=O)C=CC(=O)OC,,4.14 µM (active)
CC(C)NC[C@@H](C(=O)N1CCN(c2ncnc3c2[C@H](C)C[C@H]3O)CC1)c1ccc(Cl)cc1,,8.27 µM (active)
"Cc1c2oc3c(C)ccc(C(=O)NC4C(=O)NC(C(C)C)C(=O)N5CCCC5C(=O)N(C)CC(=O)N(C)C(C(C)C)C(=O)OC4C)c3nc-2c(C(=O)NC2C(=O)NC(C(C)C)C(=O)N3CCCC3C(=O)N(C)CC(=O)N(C)C(C(C)C)C(=O)OC2C)c(N)c1=O (configuration not stated) (I: TVP[Sar][NMeV] / II: TVP[Sar][NMeV]; ester I:1-I:C, II:1-II:C; linker I:N-II:N via Actinocin(9to1); configuration not given here)",13.5,
C=Cc1c(C)c2cc3nc(cc4[nH]c(cc5nc(cc1[nH]2)C(C)=C5CCC(=O)O)c(CCC(=O)OC)c4C)[C@@]1(C)C3=CC=C(C(=O)OC)[C@H]1C(=O)OC,-10.2,
C#CCC(Cc1cnc2nc(N)nc(N)c2n1)c1ccc(C(=O)N[C@@H](CCC(=O)O)C(=O)O)cc1 (some centres not stated),-3.33,
O=C(NC1CC1)c1cccc(-c2ccc3c(NC(=O)C4CC4)n[nH]c3c2)c1,0.29,

# Experiment: qHTS of pediatric cancer cell lines to identify multiple opportunities for drug repurposing: Confirmatory screen for Saos-2 cells (AID 1347127); further: nearly all actives have a fitted effect of over 60% in size;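 on activity change, negative = cytotoxic: plate controls were DMSO for no effect and bortezomib for full effect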
# Settings: Saos-2 osteosarcoma cell viability; series mostly up to 45.9 µM; activity change, negative = cytotoxic: at the top concentration
# Summary of the method: as §1
SMILES,Potency,outcome,"activity change, negative = cytotoxic [%]"
C=CC(=O)Nc1ccc2ncnc(Nc3ccc(OCc4cccc(F)c4)c(Cl)c3)c2c1,7.37 µM (active),,
CC(=O)ON=C1C(c2c(O)[nH]c3cc(Br)ccc23)=Nc2ccccc21,13.1 µM (active),,
O=C1NC(=O)[C@@H](c2cn3c4c(cccc24)CCC3)[C@H]1c1c[nH]c2ccccc12,0.928 µM (active),,
N#Cc1c(NC(=O)c2cccc3ccccc23)sc2c1CCCC2,0.261 µM (active),,
Cn1cnc(=N)c2[nH]cnc21,,inactive,
COc1cc(C=CC(=O)CC(=O)C=Cc2ccc(O)c(OC)c2)ccc1O,33.9 µM (active),,
Cc1cnc(Nc2ccc(N3CCN(C)CC3)cc2)nc1Nc1cccc(S(=O)(=O)NC(C)(C)C)c1,3.69 µM (active),,
CNC(=O)c1ccc(Nc2cc(Nc3ccccc3S(=O)(=O)C(C)C)c3cc[nH]c3n2)nc1,5.85 µM (active),,
C=C1C(=CC=C2CCC[C@]3(C)[C@@H]([C@H](C)CCCC(C)(C)O)CC[C@@H]23)C[C@@H](O)C[C@@H]1O,,,-1.71
O=C(NCc1ccccc1)[C@H](Cc1ccccc1)NC(=O)[C@@H]1O[C@@H]1C(=O)NCCc1ccc(O)cc1,,,-8.73
CC(=O)O[C@@]12CO[C@H]1C[C@H](O)[C@@]1(C)C(=O)[C@H](O)C3=C(C)[C@@H](OC(=O)C(O)[C@@H](NC(=O)OC(C)(C)C)c4ccccc4)C[C@@](O)([C@@H](OC(=O)c4ccccc4)[C@@H]21)C3(C)C (some centres not stated),0.0131 µM (active),,
CN(CC(=O)N(Cc1ccc(C2CCCCC2)cc1)c1ccc(C(=O)O)c(O)c1)S(=O)(=O)c1c(F)c(F)c(F)c(F)c1F,26.1 µM (active),,
CC(=O)SCC(Cc1ccccc1)C(=O)NCC(=O)OCc1ccccc1 (configuration not stated),,,18.6
CC(N[C@H]1CCCC[C@H]1NC(=O)c1ccc(Cl)cc1)c1cccc2ccccc12 (some centres not stated),26.1 µM (active),,
COc1ccc2c(c1OC)C(=O)OC2[C@H]1c2c(cc3c(c2OC)OCO3)CCN1C (some centres not stated),,,-9.7
COC(=O)C=CC(=O)OC,,,10.8
CC(C)NC[C@@H](C(=O)N1CCN(c2ncnc3c2[C@H](C)C[C@H]3O)CC1)c1ccc(Cl)cc1,6.57 µM (active),,
N#Cc1c(C2CCNCC2)cc(-c2c(O)cccc2OCC2CC2)nc1N,,,-7.21
C=Cc1c(C)c2cc3nc(cc4[nH]c(cc5nc(cc1[nH]2)C(C)=C5CCC(=O)O)c(CCC(=O)OC)c4C)[C@@]1(C)C3=CC=C(C(=O)OC)[C@H]1C(=O)OC,,inactive,
O=C1c2c(O)cccc2[C@@H]([C@@H]2O[C@H](CO)[C@@H](O)[C@H](O)[C@H]2O)c2cc(CO)cc(O)c21,,inactive,
COc1cccc2c1C(=O)c1c(O)c3c(c(O)c1C2=O)C[C@@](O)(C(=O)CO)C[C@@H]3O[C@H]1C[C@H](N)[C@@H](O)[C@H](C)O1,0.293 µM (active),,
COc1cc(O)c2c(c1)C1OC1C[C@H](O)[C@H](O)C(=O)C=CC[C@H](C)OC2=O (some centres not stated),9.27 µM (active),,

# Experiment: qHTS of pediatric cancer cell lines to identify multiple opportunities for drug repurposing: Confirmatory screen for OHS-50 cells (AID 1347128);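 further: compound exposure lasted 48 h at 37 degrees C; nearly all actives have a fitted effect of over 55% in size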; on activity change, negative = cytotoxic: on the % scale 0 is the no-effect control and ±100 the full control effect
# Settings: OHS-50 osteosarcoma cells viability; series mostly up to 45.9 µM; activity change, negative = cytotoxic: at the top concentration
# Summary of the method: as §1
SMILES,Potency,"activity change, negative = cytotoxic [%]"
C=CC(=O)Nc1ccc2ncnc(Nc3ccc(OCc4cccc(F)c4)c(Cl)c3)c2c1,6.57 µM (active),
CC(=O)N1CCN(c2ccc(OCc3nn(C)c(C)c3-c3cccc4c(CCCOc5cccc6ccccc56)c(C(=O)O)n(Cc5cccnc5)c34)cc2)CC1,,-10.2
COc1cccc2c1C(=O)c1c(O)c3c(c(O)c1C2=O)C[C@@](O)(C(=O)CO)C[C@@H]3O[C@H]1C[C@H](N)[C@H](OC2CCCCO2)[C@H](C)O1 (some centres not stated),14.7 µM (active),
O=C(Nc1cc2cc[nH]c2cn1)c1ccccc1,10.4 µM (active),
CC(=O)ON=C1C(c2c(O)[nH]c3cc(Br)ccc23)=Nc2ccccc21,14.7 µM (active),
Cn1cnc(=N)c2[nH]cnc21,,7.19
Cc1cnc(Nc2ccc(N3CCN(C)CC3)cc2)nc1Nc1cccc(S(=O)(=O)NC(C)(C)C)c1,2.93 µM (active),
CNC(=O)c1ccc(Nc2cc(Nc3ccccc3S(=O)(=O)C(C)C)c3cc[nH]c3n2)nc1,8.27 µM (active),
C=C1C(=CC=C2CCC[C@]3(C)[C@@H]([C@H](C)CCCC(C)(C)O)CC[C@@H]23)C[C@@H](O)C[C@@H]1O,,-21.3
O=C(NCc1ccccc1)[C@H](Cc1ccccc1)NC(=O)[C@@H]1O[C@@H]1C(=O)NCCc1ccc(O)cc1,,-10.4
CC(=O)O[C@@]12CO[C@H]1C[C@H](O)[C@@]1(C)C(=O)[C@H](O)C3=C(C)[C@@H](OC(=O)C(O)[C@@H](NC(=O)OC(C)(C)C)c4ccccc4)C[C@@](O)([C@@H](OC(=O)c4ccccc4)[C@@H]21)C3(C)C (some centres not stated),0.0233 µM (active),
CC(=O)SCC(Cc1ccccc1)C(=O)NCC(=O)OCc1ccccc1 (configuration not stated),,-12.1
CC(N[C@H]1CCCC[C@H]1NC(=O)c1ccc(Cl)cc1)c1cccc2ccccc12 (some centres not stated),20.8 µM (active),
COc1ccc2c(c1OC)C(=O)OC2[C@H]1c2c(cc3c(c2OC)OCO3)CCN1C (some centres not stated),,3.13
COC(=O)C=CC(=O)OC,,0.151
"Cc1c2oc3c(C)ccc(C(=O)NC4C(=O)NC(C(C)C)C(=O)N5CCCC5C(=O)N(C)CC(=O)N(C)C(C(C)C)C(=O)OC4C)c3nc-2c(C(=O)NC2C(=O)NC(C(C)C)C(=O)N3CCCC3C(=O)N(C)CC(=O)N(C)C(C(C)C)C(=O)OC2C)c(N)c1=O (configuration not stated) (I: TVP[Sar][NMeV] / II: TVP[Sar][NMeV]; ester I:1-I:C, II:1-II:C; linker I:N-II:N via Actinocin(9to1); configuration not given here)",0.0369 µM (active),
C=Cc1c(C)c2cc3nc(cc4[nH]c(cc5nc(cc1[nH]2)C(C)=C5CCC(=O)O)c(CCC(=O)OC)c4C)[C@@]1(C)C3=CC=C(C(=O)OC)[C@H]1C(=O)OC,,-4.19
COc1cc(C[C@@H](CO)[C@H](CO)Cc2ccc(O)c(OC)c2)ccc1O,,3.42
O=C1c2c(O)cccc2[C@@H]([C@@H]2O[C@H](CO)[C@@H](O)[C@H](O)[C@H]2O)c2cc(CO)cc(O)c21,,4.72
C#CCC(Cc1cnc2nc(N)nc(N)c2n1)c1ccc(C(=O)N[C@@H](CCC(=O)O)C(=O)O)cc1 (some centres not stated),0.0414 µM (active),
COc1cccc2c1C(=O)c1c(O)c3c(c(O)c1C2=O)C[C@@](O)(C(=O)CO)C[C@@H]3O[C@H]1C[C@H](N)[C@@H](O)[C@H](C)O1,1.47 µM (active),
